These results are taken from PubChem BioAssay (Tox21).

Where “and” joins values, the source holds several entries; their conditions need not be identical. Equal values may be shown once. A number with no mark means an inactive call. Results filed as inconclusive are left out. Calls of active or inactive are those of the source. Unless noted, the call rests on the fitted dose curve; in most records, active means well fitted curve in the direction sought with a large enough effect in the repeat runs; inconclusive means weak or mixed curves; inactive means no such curve, though single readings can be large; an effect the other way counts as inactive or inconclusive.

Test [1] can be described thus: Caspase-3/7 induction in CHO-K1 cells by small molecules, qHTS cell viability counter screen (AID 1346979). Further: nearly all actives have a fitted effect of over 35% in size. Further: potency means the concentration at half of the fitted maximal effect. The method, boiled down:
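Seeding: 1,500 CHO-K1 cells/well. Rest: 5hr, 37C. Treatment: compounds in DMSO, 16hr. Read: CellTiter-Fluor, 1hr, fluorescence.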

Test [2] in a line: Caspase-3/7 induction in CHO-K1 cells by small molecules, qHTS assay (AID 1346980). Further: nearly all actives have a fitted effect of over 15% in size. Further: potency means the concentration at half of the fitted maximal effect. The procedure, abridged:
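Luminescent Caspase-Glo 3/7 read (30min, room temperature) quantified apoptosis induction. Cells were wild-type CHO-K1, treated with compound for 17hr at 37 C and 5% CO2.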

The nature of test [3]: Caspase-3/7 induction in HepG2 cells by small molecules, qHTS cell viability counter screen (AID 1346981). Further: nearly all actives have a fitted effect of over 30% in size. Further: potency means the concentration at half of the fitted maximal effect. The method, boiled down: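 Treatment of HepG2 cells with DMSO-delivered compounds ran 16 hr at 37 C following a 5-hr pre-incubation of 2,000 cells/well. CellTiter-Fluor fluorescence, read after 1 hr, served as the viability measure in a qHTS format.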
Test [4] has as its target Nuclear receptor subfamily 1 group I member 2 (Homo sapiens) (UniProt O75469). Nature of the test: Human pregnane X receptor (PXR) small molecule agonists, qHTS assay (AID 1346982). Further: nearly all actives have a fitted effect of over 35% in size. The method, boiled down:
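Stable HepG2 line reporting PXR-mediated CYP3A4 expression via luciferase. Treatment: 24 hr with compounds in DMSO at 37 C. Detection: ONE-Glo luminescence.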

For test [5], the target named is Acetylcholinesterase (Homo sapiens) (UniProt P22303). Nature of the test: Acetylcholinesterase (AChE) small molecule antagonists: colormetric cell-based qHTS assay (AID 1347395; calls by dose curve; further: nearly all actives have a fitted effect of over 30% in size; further: potency means the concentration at half of the fitted maximal effect). The procedure, abridged: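 Quantitative HTS in attached SH-SY5Y cells: 30 min compound exposure, then 90 min with acetylthiocholine and DTNB at 37 C; colour from thiocholine reports AChE activity.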
Acetylcholinesterase (Homo sapiens), sequence (P22303 whole entry, looked up): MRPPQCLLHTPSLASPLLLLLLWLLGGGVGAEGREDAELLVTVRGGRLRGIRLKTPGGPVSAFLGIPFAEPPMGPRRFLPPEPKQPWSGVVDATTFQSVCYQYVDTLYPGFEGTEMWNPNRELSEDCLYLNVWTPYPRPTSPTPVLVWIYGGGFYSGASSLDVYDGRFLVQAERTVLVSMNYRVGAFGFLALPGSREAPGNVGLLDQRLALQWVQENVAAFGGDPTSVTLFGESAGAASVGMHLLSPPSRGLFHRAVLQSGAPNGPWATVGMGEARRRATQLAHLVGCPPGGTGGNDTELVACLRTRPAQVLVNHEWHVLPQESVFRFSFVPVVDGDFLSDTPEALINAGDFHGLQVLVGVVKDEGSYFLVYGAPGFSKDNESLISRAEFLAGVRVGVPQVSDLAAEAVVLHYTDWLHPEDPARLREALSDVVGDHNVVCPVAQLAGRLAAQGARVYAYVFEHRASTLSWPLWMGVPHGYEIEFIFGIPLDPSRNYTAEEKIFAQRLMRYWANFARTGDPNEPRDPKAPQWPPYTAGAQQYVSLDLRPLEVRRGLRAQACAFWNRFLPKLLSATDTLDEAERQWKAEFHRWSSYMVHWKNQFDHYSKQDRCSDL

Test [6] shares this target. Nature of the test: Acetylcholinesterase (AChE) small molecule antagonists: enzyme-based qHTS assay (AID 1347397; calls by dose curve; further: nearly all actives have a fitted effect of over 55% in size). The following applies: Potency: AChE enzyme activity inhibition. The method, boiled down:
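First, recombinant human AChE (50 mU/mL as dispensed) received test compound or DMSO. Second, plates stood 30 min at room temperature. Third, DTNB and acetylthiocholine were added, followed by 10 min at room temperature and colorimetric detection.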

Test [7] has the same target. As to the kind of experiment: Acetylcholinesterase (AChE) small molecule antagonists: fluorescence cell-based qHTS assay (AID 1347398; calls by dose curve; further: nearly all actives have a fitted effect of over 50% in size). The following applies: Potency: AChE activity. The method, boiled down:
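Homogeneous quantitative HTS format. SH-SY5Y cells seeded at 2,000 per well settle overnight at 37 C. Compound pretreatment runs 30 min (37 C, 5% CO2); substrate/probe mix then reacts 40 min at RT before reading 490/520 nm.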

In test [8] the target is Cytochrome P450 1A2 (Homo sapiens) (UniProt P05177). As to the kind of experiment: Cytochrome P450 Family 1 Subfamily A Member 2 (CYP1A2) small molecule antagonists: luciferase reporter qHTS assay (AID 1671199). Further: nearly all actives have a fitted effect of over 50% in size. Further: potency means the concentration at half of the fitted maximal effect. The method, boiled down: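 Read-out is luminescence from luciferin detection reagent (20 min) proportional to CYP1A2 activity; compounds in DMSO preincubated 10 min with enzyme and proluciferin substrate, then NADPH regeneration solution, 1 h, room temperature.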
Cytochrome P450 1A2 (Homo sapiens), sequence (P05177 whole entry, looked up): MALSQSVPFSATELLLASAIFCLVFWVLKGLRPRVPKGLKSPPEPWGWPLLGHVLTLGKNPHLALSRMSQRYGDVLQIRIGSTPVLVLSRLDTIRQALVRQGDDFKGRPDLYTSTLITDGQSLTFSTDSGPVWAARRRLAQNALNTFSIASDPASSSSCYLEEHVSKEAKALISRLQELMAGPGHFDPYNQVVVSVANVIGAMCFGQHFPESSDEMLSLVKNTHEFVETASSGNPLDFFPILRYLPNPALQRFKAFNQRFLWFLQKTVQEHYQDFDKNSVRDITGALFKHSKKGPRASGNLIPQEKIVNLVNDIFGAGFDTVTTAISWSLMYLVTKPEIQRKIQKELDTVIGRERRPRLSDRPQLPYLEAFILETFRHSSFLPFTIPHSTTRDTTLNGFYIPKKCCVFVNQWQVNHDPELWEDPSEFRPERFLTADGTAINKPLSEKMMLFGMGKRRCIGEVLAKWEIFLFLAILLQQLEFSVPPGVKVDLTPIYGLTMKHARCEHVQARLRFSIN

Test [9] deals with Cytochrome P450 3A4 (Homo sapiens) (UniProt P08684). Nature of the test: Cytochrome P450 Family 3 Subfamily A Member 4 (CYP3A4) small molecule antagonists: luciferase reporter qHTS assay (AID 1671201). Further: series mostly up to about 120 µM; nearly all actives have a fitted effect of over 50% in size. The procedure, abridged: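 Enzyme and proluciferin substrate are mixed with test chemicals for 10 min, then NADPH regeneration system drives turnover for 1 h at room temperature. A detection reagent halts the reaction; luminescence after 20 min gives relative activity.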
Cytochrome P450 3A4 (Homo sapiens), sequence (P08684 whole entry, looked up): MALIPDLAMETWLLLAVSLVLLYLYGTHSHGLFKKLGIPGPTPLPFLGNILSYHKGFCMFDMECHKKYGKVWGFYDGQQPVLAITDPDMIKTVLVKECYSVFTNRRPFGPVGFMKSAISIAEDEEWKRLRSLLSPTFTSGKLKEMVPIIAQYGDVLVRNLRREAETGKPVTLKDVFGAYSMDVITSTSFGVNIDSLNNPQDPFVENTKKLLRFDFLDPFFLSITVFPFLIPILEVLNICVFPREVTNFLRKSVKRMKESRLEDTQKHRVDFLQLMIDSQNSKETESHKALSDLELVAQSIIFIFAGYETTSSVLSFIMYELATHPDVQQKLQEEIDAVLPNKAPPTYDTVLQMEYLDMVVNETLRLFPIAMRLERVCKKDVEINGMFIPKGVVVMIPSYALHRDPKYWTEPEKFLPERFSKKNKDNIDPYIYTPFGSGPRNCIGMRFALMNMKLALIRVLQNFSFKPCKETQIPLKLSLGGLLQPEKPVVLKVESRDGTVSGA

Test [10] concerns the target Acetylcholinesterase (Homo sapiens) (UniProt P22303). As to the kind of experiment: Acetylcholinesterase (AChE) small molecule antagonists: enzyme-based qHTS assay with human liver microsomes (AID 1347399; calls by dose curve; further: nearly all actives have a fitted effect of over 60% in size). The following applies: Potency: qHTS inhibition. The method, boiled down: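 Recombinant human AChE (50 mU/mL in the enzyme mix) and human liver microsomes (0.25 mg/mL final) were preincubated with compound and NADPH (0.25 mg/mL final) for 30 min at 37 C. Acetylthiocholine/DTNB was then added; thiocholine was read colorimetrically after 10 min at room temperature.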

Test [11] deals with Cytochrome P450 2D6 (Homo sapiens) (UniProt P10635). Nature of the test: Cytochrome P450 Family 2 Subfamily D Member 6 (CYP2D6) small molecule antagonists: luciferase reporter qHTS assay (AID 1671196). Further: nearly all actives have a fitted effect of over 50% in size. Further: potency means the concentration at half of the fitted maximal effect. The method, boiled down: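 Chemicals tested for interference with CYP2D6 activity; proluciferin substrate, NADPH regeneration, 1 h at room temperature, luminescent detection.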
Cytochrome P450 2D6 (Homo sapiens), sequence (P10635 whole entry, looked up): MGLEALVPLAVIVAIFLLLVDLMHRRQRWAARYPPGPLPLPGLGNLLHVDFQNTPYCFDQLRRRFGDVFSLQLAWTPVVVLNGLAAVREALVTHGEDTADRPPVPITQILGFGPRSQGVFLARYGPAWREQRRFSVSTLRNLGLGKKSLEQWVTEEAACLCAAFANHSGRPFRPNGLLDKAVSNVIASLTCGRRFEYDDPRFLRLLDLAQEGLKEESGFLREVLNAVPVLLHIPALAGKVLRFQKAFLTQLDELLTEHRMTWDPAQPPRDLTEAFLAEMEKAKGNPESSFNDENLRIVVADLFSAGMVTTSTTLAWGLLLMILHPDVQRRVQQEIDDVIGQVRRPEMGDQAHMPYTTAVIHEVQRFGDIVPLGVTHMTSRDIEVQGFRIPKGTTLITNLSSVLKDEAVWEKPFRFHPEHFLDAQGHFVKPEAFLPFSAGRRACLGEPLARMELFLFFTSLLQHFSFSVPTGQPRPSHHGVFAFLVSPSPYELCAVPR

In test [12] the target is Voltage-gated inwardly rectifying potassium channel KCNH2 (Homo sapiens) (UniProt Q12809). Nature of the test: Human Ether-a-go-go-Related Gene (hERG) channel small molecule antagonists: fluorescence cell-based qHTS assay (AID 1671200). Further: nearly all actives have a fitted effect of over 50% in size. Further: potency means the concentration at half of the fitted maximal effect. The method, boiled down:
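First, 1000 cells per well are seeded and cultured overnight at 37 C. Next, FluxOR II dye is loaded for 1 h at room temperature, protected from light. After 10 more minutes, stimulus is added and fluorescence is read.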

The target in test [13] is Cytochrome P450 2C19 (Homo sapiens) (UniProt P33261). Nature of the test: Cytochrome P450 Family 2 Subfamily C Member 19 (CYP2C19) small molecule antagonists: luciferase reporter qHTS assay (AID 1671197). Further: series mostly up to about 120 µM; nearly all actives have a fitted effect of over 65% in size. The method, boiled down: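 CYP2C19 P450-Glo, 1536-well qHTS. Cpd + enzyme/proluciferin substrate 10 min RT; + NADPH regen, 37C 1 h; stop with luciferin detection reagent, 20 min RT, luminescence (RLU). Pos ctrl ketoconazole.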
Cytochrome P450 2C19 (Homo sapiens), sequence (P33261 whole entry, looked up): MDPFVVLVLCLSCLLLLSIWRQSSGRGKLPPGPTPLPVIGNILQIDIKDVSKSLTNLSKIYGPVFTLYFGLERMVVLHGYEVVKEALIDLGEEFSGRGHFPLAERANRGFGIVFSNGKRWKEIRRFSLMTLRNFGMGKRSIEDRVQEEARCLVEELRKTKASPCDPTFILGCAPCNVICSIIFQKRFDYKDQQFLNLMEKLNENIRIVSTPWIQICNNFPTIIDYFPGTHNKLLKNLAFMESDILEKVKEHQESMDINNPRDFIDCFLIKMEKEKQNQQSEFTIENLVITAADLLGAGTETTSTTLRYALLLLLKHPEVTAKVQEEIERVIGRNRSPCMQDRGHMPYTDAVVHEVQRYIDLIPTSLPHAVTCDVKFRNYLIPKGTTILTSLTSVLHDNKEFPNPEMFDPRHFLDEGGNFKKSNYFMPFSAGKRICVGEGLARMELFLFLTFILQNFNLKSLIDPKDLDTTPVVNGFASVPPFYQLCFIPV

For test [14], the target named is Cytochrome P450 2C9 (Homo sapiens) (UniProt P11712). As to the kind of experiment: Cytochrome P450 Family 2 Subfamily C Member 9 (CYP2C9) small molecule antagonists: luciferase reporter qHTS assay (AID 1671198). The procedure, abridged: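 Enzyme-substrate mix preincubated with compound 10 min at room temperature; reaction started with NADPH regeneration solution, 1 h 37C. Luminescent luciferin product read after 20 min detection reagent.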
Cytochrome P450 2C9 (Homo sapiens), sequence (P11712 whole entry, looked up): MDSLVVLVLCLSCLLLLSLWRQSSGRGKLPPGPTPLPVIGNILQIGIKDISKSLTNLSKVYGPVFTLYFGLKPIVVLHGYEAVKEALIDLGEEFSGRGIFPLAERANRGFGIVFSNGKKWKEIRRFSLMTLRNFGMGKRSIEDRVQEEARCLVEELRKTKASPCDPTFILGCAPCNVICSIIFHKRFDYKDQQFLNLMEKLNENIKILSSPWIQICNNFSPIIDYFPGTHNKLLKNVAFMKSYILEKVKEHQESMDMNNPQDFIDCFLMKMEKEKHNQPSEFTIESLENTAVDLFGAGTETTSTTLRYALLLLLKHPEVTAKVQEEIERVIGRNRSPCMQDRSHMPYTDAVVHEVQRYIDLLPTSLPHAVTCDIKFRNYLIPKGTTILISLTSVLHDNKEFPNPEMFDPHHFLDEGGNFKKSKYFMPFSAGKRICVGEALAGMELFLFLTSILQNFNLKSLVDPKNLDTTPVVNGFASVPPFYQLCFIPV

Voltage-gated inwardly rectifying potassium channel KCNH2 (Homo sapiens), sequence (Q12809 whole entry, looked up): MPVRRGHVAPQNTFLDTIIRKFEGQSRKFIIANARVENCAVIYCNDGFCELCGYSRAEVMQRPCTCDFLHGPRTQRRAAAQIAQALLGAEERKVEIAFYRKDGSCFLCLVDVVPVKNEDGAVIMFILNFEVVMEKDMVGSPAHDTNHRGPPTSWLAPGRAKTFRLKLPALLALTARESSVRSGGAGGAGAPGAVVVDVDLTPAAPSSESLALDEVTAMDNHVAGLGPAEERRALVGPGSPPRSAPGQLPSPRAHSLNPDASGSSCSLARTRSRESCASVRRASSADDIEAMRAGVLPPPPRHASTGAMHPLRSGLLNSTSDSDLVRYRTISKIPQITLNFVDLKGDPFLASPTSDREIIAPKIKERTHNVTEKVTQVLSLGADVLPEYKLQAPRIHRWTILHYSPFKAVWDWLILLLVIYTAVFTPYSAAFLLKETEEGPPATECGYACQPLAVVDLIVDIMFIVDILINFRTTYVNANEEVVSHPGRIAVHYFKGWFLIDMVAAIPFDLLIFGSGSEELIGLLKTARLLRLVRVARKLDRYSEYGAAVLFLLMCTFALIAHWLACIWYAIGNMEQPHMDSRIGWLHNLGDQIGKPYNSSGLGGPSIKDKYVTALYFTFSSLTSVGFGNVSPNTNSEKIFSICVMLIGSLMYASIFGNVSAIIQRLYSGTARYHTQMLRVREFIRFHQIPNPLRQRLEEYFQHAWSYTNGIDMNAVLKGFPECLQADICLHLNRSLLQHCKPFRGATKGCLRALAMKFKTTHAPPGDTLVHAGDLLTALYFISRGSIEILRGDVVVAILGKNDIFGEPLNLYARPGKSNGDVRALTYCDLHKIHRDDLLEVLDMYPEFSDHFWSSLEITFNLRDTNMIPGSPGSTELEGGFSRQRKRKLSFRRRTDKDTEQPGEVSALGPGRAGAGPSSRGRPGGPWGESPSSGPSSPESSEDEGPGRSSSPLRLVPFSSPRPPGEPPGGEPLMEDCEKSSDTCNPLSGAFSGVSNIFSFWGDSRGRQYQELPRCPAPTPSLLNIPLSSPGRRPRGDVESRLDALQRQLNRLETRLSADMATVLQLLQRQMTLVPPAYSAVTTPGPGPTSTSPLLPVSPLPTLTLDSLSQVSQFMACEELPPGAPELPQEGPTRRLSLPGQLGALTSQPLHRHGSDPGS
Nuclear receptor subfamily 1 group I member 2 (Homo sapiens), sequence (O75469 whole entry, looked up): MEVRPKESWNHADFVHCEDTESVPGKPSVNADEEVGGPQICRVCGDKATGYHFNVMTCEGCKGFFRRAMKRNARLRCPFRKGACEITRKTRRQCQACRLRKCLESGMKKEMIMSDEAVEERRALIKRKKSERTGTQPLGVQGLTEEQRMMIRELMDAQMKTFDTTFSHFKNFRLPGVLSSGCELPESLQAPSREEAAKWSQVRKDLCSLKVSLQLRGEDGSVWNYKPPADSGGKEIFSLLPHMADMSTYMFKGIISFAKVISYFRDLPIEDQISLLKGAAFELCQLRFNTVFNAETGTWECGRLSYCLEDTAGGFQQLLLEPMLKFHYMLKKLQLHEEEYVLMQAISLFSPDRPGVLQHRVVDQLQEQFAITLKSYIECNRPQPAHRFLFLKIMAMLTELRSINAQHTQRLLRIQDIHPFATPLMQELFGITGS

As for `O=c1[nH]c2ccccc2n1C1CCN(CCCC(c2ccc(F)cc2)c2ccc(F)cc2)CC1`, the Potency is 30.6 µM (active) and 26.6 µM (active) in test [1]; 30.6 µM (active) in [2]; 54.5 µM (active) in test [3]. Besides, the Potency result in test [4], in [5], in [6], in test [7], in [8] and in test [9] was “inactive” each time.

Regarding `COc1ccc(OC)c(C=O)c1`, the Potency result in test [1], in test [2], in test [3], in test [4], in test [5] and in test [6] was “inactive” throughout. The Potency entry in test [7], in test [10], in [11], in test [12] and in test [9] was “inactive” each time. In addition, in test [8], the Potency is 28.3 µM (active).

In the case of `CCCCCCCCCBr`, the Potency result in test [1], in test [2], in test [3], in [4], in test [5] and in test [6] was “inactive” each time. The Potency entry in [7], in [11], in [13], in test [14], in test [12] and in test [9] was “inactive” throughout.

Take `COP(N)(=S)OC`: the Potency result in [1], in test [2], in test [3], in test [4], in test [6] and in test [7] was “inactive” throughout. In addition, the Potency entry in test [10], in test [14], in test [8], in [12] and in [9] was “inactive” in each case. In addition, the Potency in test [5] was 63.3 µM (active).

With `CCCCCCCCCCCCCN1CC(C)OC(C)C1` (configuration not stated), the Potency entry in test [1], in test [2], in test [3], in [4], in [5] and in [6] was “inactive” in each case. The Potency entry in test [10], in [13], in test [8] and in [9] was “inactive” in each case. The Potency was 22.4 µM (active) in test [11] and 13.8 µM (active) in test [12].

For the compound `CCCCCCCCCCBr`, the Potency entry in test [1], in test [2], in [3], in test [4], in test [5] and in test [6] was “inactive” in each case. Also, the Potency entry in [10], in [11], in test [13], in test [14], in [12] and in test [9] was “inactive” each time.

In the case of `O=C(Cl)c1ccc(Cl)cc1`, the Potency result in test [1], in test [2], in test [3], in test [4], in [5] and in [6] was “inactive” in each case. The Potency result in [7], in [10], in test [8], in [12] and in test [9] was “inactive” each time.

`N#CC(Cl)Cl`: the Potency result in test [1], in test [2], in test [3], in [4], in test [5] and in [6] was “inactive” throughout. In addition, the Potency result in test [7], in test [10] and in test [9] was “inactive” throughout. The Potency in test [11] and in test [8] was 61.6 µM (active) throughout.

On to `BrCC(Br)c1ccccc1` (configuration not stated), for which the Potency entry in test [1], in test [2], in [3], in test [4], in test [5] and in test [6] was “inactive” each time. Besides, the Potency entry in test [7], in test [10], in [12] and in test [9] was “inactive” in each case. The Potency in test [11] was 12.6 µM (active).
